Out of some 59,000 compounds screened, about 6,200 (11%) were called active. Not shown: some 9% with an inconclusive outcome. No stated cut-off is given here; in the data, active means max dye-equivalent concentration above about 10 nM; inconclusive means mostly about 1.1 nM to 9.6 nM; inactive means weaker than that. For the sample, actives were picked, then their nearest neighbours and some compounds at random.

This test is described as follows: qHTS Assay for Spectroscopic Profiling in 4-MU Spectral Region. The note with it: compound autofluorescence, 340/450 nm, 4-MU equivalents; hits give high values. A digest of the protocol:
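Compounds in 100 mM Tris, pH 8.0, incubated 15 min at room temperature, then fluorescence read at 340 nm excitation/450 nm emission. Signal converted to 4-MU dye-equivalent concentration using an on-plate six-point 4-MU standard curve.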
Turning to `CCOC(=O)CSc1nnc(CNC(=O)c2cccs2)n1-c1ccccc1`, the max dye-equivalent concentration entry was “inactive”.

On to `O=C(O)C1=CCCN(CCON=C(c2ccccc2)c2ccccc2)C1`, for which the max dye-equivalent concentration result was “inactive”.

For the molecule `COc1cccc(N(CC(=O)Nc2cccc(N(C)S(C)(=O)=O)c2)S(C)(=O)=O)c1`, the max dye-equivalent concentration result is “inactive”.

In the case of `O=C(NCCc1ccco1)c1nn(Cc2ccccc2)c(=O)c2ccccc12`, the max dye-equivalent concentration entry was “inactive”.

Regarding `NC(=NC(=O)c1ccccc1)C1=C(O)CCC1=O`, the max dye-equivalent concentration entry is “inactive”.

Turning to `COc1ccc(C(=O)NC(=O)CSc2nnc(-c3ccco3)n2-c2ccccc2)cc1`, the max dye-equivalent concentration result was “inactive”.

`CCCC(=O)Nc1cc(OCC)c(NC(=O)NC2CCCCC2)cc1OCC`: the max dye-equivalent concentration entry is “inactive”.

Regarding `C=CCn1c(COc2cccc3cccnc23)nnc1SCC(=O)OC`, the max dye-equivalent concentration entry was “inactive”.

On to `COc1ccc(-c2cc(C(F)(F)F)nc(SCCC(=O)NCc3ccco3)n2)cc1`, for which the max dye-equivalent concentration entry is “inactive”.

On to `CCOC(=O)C1=C(C)NC(C)=C(C(=O)OCC)C1c1ccccn1`, for which the max dye-equivalent concentration is 290 nM (active).

With `COC(=O)c1cccc(NC(=O)CN2CCC(NC(=O)c3cc(OC)c(OC)c(OC)c3)CC2)c1`, the max dye-equivalent concentration result is “inactive”.

For `CCN(CC)C(=O)CSc1nnc(-c2cnccn2)n1-c1ccc(C)cc1`, the max dye-equivalent concentration result was “inactive”.

`CCCC(=O)Nc1cccc(-c2cn3ccsc3n2)c1`: the max dye-equivalent concentration entry is “inactive”.

Take `COc1ccc(S(=O)(=O)Nc2c(C)n(C)n(-c3ccccc3)c2=O)cc1`: the max dye-equivalent concentration result was “inactive”.

Turning to `COc1ccc(Cl)cc1S(=O)(=O)N1CCN(CC(=O)C(C)(C)C)CC1`, the max dye-equivalent concentration result is “inactive”.

In the case of `CCC(=O)Nc1cccc(NC(=O)c2cccnc2)c1`, the max dye-equivalent concentration result is “inactive”.

On to `COc1cccc2cc(C(=O)N(C)C)c(=O)oc12`, for which the max dye-equivalent concentration result is “inactive”.

Turning to `Cc1cc(NC(=O)CN2CCC(O)(c3cccc(F)c3)CC2)no1`, the max dye-equivalent concentration entry was “inactive”.

`O=C(CNCCO)NC12CC3CC(CC(C3)C1)C2`: the max dye-equivalent concentration result is “inactive”.

With `Cc1cc(C)nc(N(C#N)CC(=O)Nc2ccccc2)n1`, the max dye-equivalent concentration result is “inactive”.

For the molecule `CC(=O)Cc1nsc(NC(=O)c2ccc(COc3ccc(C)cc3)o2)n1`, the max dye-equivalent concentration result is “inactive”.

Regarding `CCOC(=O)N1CCN(C(=O)C2CCN(S(C)(=O)=O)CC2)CC1`, the max dye-equivalent concentration result was “inactive”.

For the molecule `O=C1c2cccnc2C(Nc2ccc(S(=O)(=O)N3CCCCCC3)cc2)N1Cc1ccccc1` (stereo unspecified), the max dye-equivalent concentration entry is “inactive”.

As for `CCCc1cc(=O)oc2c(C)c(O)c(CN3CCCCC3)cc12`, the max dye-equivalent concentration is 7800 nM (active).

Consider `COc1ccc(C(=O)NCc2cn3ccccc3n2)cc1`, for which the max dye-equivalent concentration result is “inactive”.

Regarding `Cc1ccc(C(c2nnnn2C(C)(C)C)N2CCc3ccccc3C2)cc1` (stereo unspecified), the max dye-equivalent concentration entry is “inactive”.

For `O=C(c1cccc2ccccc12)N1CCN(c2ccccc2F)CC1`, the max dye-equivalent concentration result was “inactive”.

In the case of `COCCn1c(C)cc(C(=O)CSc2ncnc3sc4c(c23)CCC4)c1C`, the max dye-equivalent concentration result is “inactive”.

As for `O=C1C(=O)N(CCN2CCOCC2)C(c2ccccn2)/C1=C(/O)c1ccc(Cl)cc1` (stereo unspecified), the max dye-equivalent concentration entry is “inactive”.

`Cc1cc(C)c2c(n1)nn1c(-n3ccnc3)cc(C)nc21`: the max dye-equivalent concentration was 240 nM (active).

As to `CCSC1=C(C#N)C(=O)n2c1cc1c2CCCC1`, the max dye-equivalent concentration result was “inactive”.

As to `Cc1nn(-c2ccccc2)c(C)c1C(=O)OCC(=O)NC(=O)NC1CCCCC1`, the max dye-equivalent concentration entry is “inactive”.

On to `CCOC(=O)c1[nH]c2ccc(OC)cc2c1NC(=O)N1CCOCC1`, for which the max dye-equivalent concentration was 130 nM (active).

Regarding `Cc1cc(C)c(C#N)c(SCc2ccccc2C(=O)O)n1`, the max dye-equivalent concentration was 13 nM (active).

As for `Clc1ccc(Cc2nn3c(-c4ccncc4)nnc3s2)cc1`, the max dye-equivalent concentration result is “inactive”.

In the case of `COc1ccc2[nH]c(=O)c(-c3noc(-c4ccc(F)cc4)n3)cc2c1`, the max dye-equivalent concentration was 12 nM (active).

On to `N#Cc1ccc(CN2CCCC3(CCN(C(=O)c4ccco4)CC3)C2)cc1`, for which the max dye-equivalent concentration result was “inactive”.

With `CCNC(=O)CN(c1ccc(C)cc1)S(=O)(=O)c1ccc(SC)cc1`, the max dye-equivalent concentration entry is “inactive”.

For the molecule `COc1cccc(OCC(=O)Nc2ccccc2C(N)=O)c1`, the max dye-equivalent concentration result was “inactive”.

Regarding `COc1ccc(-c2nnc(SCC(=O)c3cccs3)o2)c(OC)c1`, the max dye-equivalent concentration result is “inactive”.

With `O=C(NCc1ccco1)c1cnn2c(C(F)(F)F)cc(-c3ccco3)nc12`, the max dye-equivalent concentration is 260 nM (active).

On to `N#CCSc1nc2ccccc2c(=O)n1-c1ccccc1`, for which the max dye-equivalent concentration result is “inactive”.

As for `Cn1cccc1C(=O)N1CCC2(CC1)CN(c1cccc(-c3ccccc3)c1)C2`, the max dye-equivalent concentration entry is “inactive”.

For `COc1ccc(OC)c2c(N)c(C#N)c(C(F)(F)C(F)(F)F)nc12`, the max dye-equivalent concentration was 140 nM (active).

In the case of `CCc1cc2c(=O)c(-c3ccon3)c(N)oc2cc1OC`, the max dye-equivalent concentration result was “inactive”.

Consider `Cc1ccc2c(CSc3nncs3)cc(=O)oc2c1`, for which the max dye-equivalent concentration result is “inactive”.

In the case of `Cc1nc2nc(CSc3nc4ccccc4s3)cc(=O)n2[nH]1`, the max dye-equivalent concentration entry is “inactive”.

Regarding `CCn1cc(C(=O)N2CCN(C3CCCCC3)CC2)c2cc(OC)c(OC)cc2c1=O`, the max dye-equivalent concentration entry was “inactive”.

Turning to `O=C(CSc1nnnn1-c1ccc2c(c1)CCC2)Nc1ccc2c(c1)OCCO2`, the max dye-equivalent concentration entry was “inactive”.

Consider `CCOC(=O)CSc1nnc(NC(=O)c2cccc(S(=O)(=O)N3CCCCC3)c2)s1`, for which the max dye-equivalent concentration entry is “inactive”.

On to `COc1ccc(-c2nc3n(c2Br)CCC3)cc1`, for which the max dye-equivalent concentration entry is “inactive”.
